# Results from ChEMBL document CHEMBL3988442, “University of Dundee, Small-Polar-MMV Screening Library” (2021).
# Screen size: about 66,000 compounds; about 960 (1.5%) showed an effect of 50% or more. The sample as a whole holds a higher share of strong results than the screen did.
# System: Trypanosoma brucei
# Experiment: Trypanosoma brucei 72 hour study
# Format: functional, organism-based
# Design: scale not given: in the data most compounds retested in dose-response had high values
smiles,measurement,setting,value
OC(COc1ccc(F)cc1)CN1CCC(c2ccn[nH]2)CC1 (centres undefined),Percent Effect,10 µM,90.5%
N#Cc1ccc(OCC(O)CN2CCC(c3ccn[nH]3)CC2)cc1 (centres undefined),Percent Effect,10 µM,5.752%
OC(COc1ccccc1)CN1CCC(c2ccn[nH]2)CC1 (centres undefined),Percent Effect,"30 µM, 30.03 µM",-29.13%
CN1[C@H](Cn2cccn2)C[C@@H]2CN(Cc3cccs3)CC[C@@H]21.O=C(O)C(F)(F)F.O=C(O)C(F)(F)F.O=C(O)C(F)(F)F,Percent Effect,"30.3 µM, […]",-3.772%
CN(C)CCn1c([C@H]2CCCO2)cc2cccnc21,Percent Effect,"30.3 µM, […]",1.858%
O=C(O)C(F)(F)F.O=S(=O)(C1CC1)N1CC[C@]2(C[C@@H](Oc3ncccc3F)CO2)C1,Percent Effect,"30 µM, 30.03 µM",13.6%
CC(C)CN1C[C@H]2CCN(c3ncccn3)CC[C@H]2S1(=O)=O.O=C(O)C(F)(F)F,Percent Effect,"30 µM, 30.03 µM",7.131%
Cc1cnc(N2CC[C@@H]3CN(CCC(C)C)S(=O)(=O)[C@@H]3CC2)nc1,Percent Effect,"30.3 µM, […]",13.68%
CCc1cnc(N2CC[C@@H]3CN(CCC(C)C)S(=O)(=O)[C@@H]3CC2)nc1.O=C(O)C(F)(F)F,Percent Effect,"30.3 µM, […]",50.26%
COc1ccccc1OCCc1cc(C2CCNC2)n[nH]1.Cl.Cl (centres undefined),Percent Effect,"30.3 µM, […]",-27.23%
CC(C)(C)C(=O)N1CCC(COCc2ccccc2)C1 (centres undefined),Percent Effect,"30.3 µM, […]",100.1%
Cc1cnc(C(=O)N2CCC(COCc3ccccc3)C2)cn1 (centres undefined),Percent Effect,"30.3 µM, […]",-6.003%
CC(=O)N1CCN(C)CC(COCc2ccccc2)C1 (centres undefined),Percent Effect,"30.3 µM, […]",18.55%
Cc1nn(C)c2c(=O)n(CC(=O)NCc3ccccn3)ccc12,Percent Effect,"30 µM, 30.03 µM",-0.211%
CC(C)C(CCO)NC(=O)Nc1cc(F)ccc1-n1cccn1 (centres undefined),Percent Effect,"30.3 µM, […]",-14.63%
CC(C)C(O)CCNC(=O)Nc1cc(F)ccc1-n1cccn1 (centres undefined),Percent Effect,"30.3 µM, […]",88.94%
C[S+]([O-])CCNC(=O)Nc1cc(F)ccc1-n1cccn1 (centres undefined),Percent Effect,"30.3 µM, […]",-162.3%
CN(CCO)C[C@@H]1CN(C2CCN(c3ccccc3Cl)CC2)C[C@@H]1CO,Percent Effect,"30 µM, 30.03 µM",13.3%
COc1cccc(CN2CCN(c3ccc4nncn4n3)C(C)C2)c1 (centres undefined),Percent Effect,"30 µM, 30.03 µM",97.2%
CC1CN(Cc2cccnc2)CCN1c1ccc2nncn2n1 (centres undefined),Percent Effect,"30.3 µM, […]",7.126%
same,Percent Effect,"10 mM, 10 mM as filed; unlikely as a test dose",-16.61%
CC1CN(CC(=O)NC2CCCC2)CCN1c1ccc2nncn2n1 (centres undefined),Percent Effect,"30 µM, 30.03 µM",-13.42%
CC1CN(CC2CCCC2)CCN1c1ccc2nncn2n1 (centres undefined),Percent Effect,"30 µM, 30.03 µM",98.48%
CC1CN(CC2CCCCC2)CCN1c1ccc2nncn2n1 (centres undefined),Percent Effect,"30 µM, 30.03 µM",-45.41%
CC1CN(Cc2cccc(C#N)c2)CCN1c1ccc2nncn2n1 (centres undefined),Percent Effect,"30 µM, 30.03 µM",-20.22%
CC(C)(C)c1nc(CNC(=O)N2CCc3ccccc3C2CO)no1 (centres undefined),Percent Effect,"30.3 µM, […]",6.013%
Cc1cc(C(=O)N2CCOC(c3nc(C(C)C)n[nH]3)C2)c(C)s1 (centres undefined),Percent Effect,"30.3 µM, […]",17.14%
CC(C)(CO)Nc1cc(-c2cn[nH]c2)ncn1.Cl,Percent Effect,"30.3 µM, […]",-11.12%
Cc1cc(-c2cnc(N3CCCCCC3)nc2-c2cccnc2C)on1,Percent Effect,"30.3 µM, […]",55.42%
Cc1cc(-c2cnc(N3CCNC(=O)C3)nc2-c2cccnc2C)on1,Percent Effect,"30 µM, 30.03 µM",16.74%
Cc1cc(-c2cnc(N3CCCC(C)C3)nc2C(C)C)on1 (centres undefined),Percent Effect,"30.3 µM, […]",-16.22%
Cc1cc(-c2cnc(N3CCC(O)CC3)nc2-c2cccnc2C)on1,Percent Effect,"30.3 µM, […]",-31.41%
Cc1cc(-c2cnc(N3CCOCC3)nc2-c2cccnc2C)on1,Percent Effect,"30.3 µM, […]",-10.3%
Cc1cc(-c2cnc(N3CCCC(C)C3)nc2-c2cccnc2C)on1.Cl (centres undefined),Percent Effect,"30.3 µM, […]",58.57%
Cc1ccc(-c2ccnc(NC(c3ncccc3C)C3CC3)n2)c(C)n1 (centres undefined),Percent Effect,"30 µM, 30.03 µM",-69.26%
CC(=O)N1CCO[C@@H]2CN(Cc3ccccc3F)C[C@@H]2C1.O=C(O)C(F)(F)F,Percent Effect,"30.3 µM, […]",-73.74%
O=C1OCCN1CC(=O)N1C[C@H]2CC[C@@H]1CN(Cc1cscn1)C2,Percent Effect,"30 µM, 30.03 µM",-38.65%
CNc1ccc(C(=O)N(C)Cc2ccc3ccccc3n2)cn1,Percent Effect,"30.3 µM, […]",5.672%
COc1ncccc1C(=O)N1CC[C@]2(C[C@@H](Oc3cccnc3)CO2)C1.O=C(O)C(F)(F)F.O=C(O)C(F)(F)F,Percent Effect,"30 µM, 30.03 µM",55.04%
Cn1ccnc1C(=O)N1CCC2(CC1)CC(Oc1cccnc1)CO2.O=C(O)C(F)(F)F (centres undefined),Percent Effect,"30 µM, 30.03 µM",24.28%
COc1ncccc1C(=O)N1CCC2(CC1)CC(OC)CO2.O=C(O)C(F)(F)F (centres undefined),Percent Effect,"30.3 µM, […]",-51.01%
Cn1ccc(C(=O)NC2CCC23CCN(CC2CCOCC2)CC3)c1.O=C(O)C(F)(F)F (centres undefined),Percent Effect,"30 µM, 30.03 µM",-17.43%
COCCN1CCCn2c(nc(CNS(C)(=O)=O)cc2=O)C1.O=C(O)C(F)(F)F,Percent Effect,"30.3 µM, […]",5.593%
CC(=O)N1N=C(c2ccccc2)OC1C(=O)NCCc1ccc(O)cc1 (centres undefined),Percent Effect,"30.3 µM, […]",-23.74%
same,Percent Effect,"10 mM, 10 mM as filed; unlikely as a test dose",-98.13%
CC(=O)N1N=C(c2ccccc2)OC1C(=O)NCCc1ccc(Cl)cc1 (centres undefined),Percent Effect,"30.3 µM, […]",-41.87%
same,Percent Effect,"10 mM, 10 mM as filed; unlikely as a test dose",-29.49%
CC(=O)N1N=C(c2ccccc2)OC1C(=O)NCCc1ccc(C)cc1 (centres undefined),Percent Effect,"30.3 µM, […]",99.94%
same,Percent Effect,"10 mM, 10 mM as filed; unlikely as a test dose",-45.21%
O=C(Cc1cccc(F)c1)N1CCn2cc(Cn3cccn3)nc2C1.O=C(O)C(F)(F)F,Percent Effect,"30.3 µM, […]",-215.4%
CC(C)c1n[nH]c(C2CN(C(=O)c3ccnc(C4CC4)n3)CCO2)n1 (centres undefined),Percent Effect,10 µM,-44.45%
Cc1nc2c(cc1C(=O)O)CCN(Cc1ccsc1)CC2.O=C(O)C(F)(F)F.O=C(O)C(F)(F)F,Percent Effect,"30.3 µM, […]",-6.304%
Cc1ncc(CN2CCOC(c3ccc(-c4ccccc4F)cn3)C2)s1 (centres undefined),Percent Effect,"30.3 µM, […]",93.67%
Cc1ncc(CN2CCOC(c3ccc(-c4cc[nH]n4)cn3)C2)s1 (centres undefined),Percent Effect,"30.3 µM, […]",-10.46%
Cc1ncc(CN2CCOC(c3ccc(-c4cnn(C)c4)cn3)C2)s1 (centres undefined),Percent Effect,"30.3 µM, […]",-5.677%
O=C(NC[C@]12COC[C@H]1CN(Cc1nccs1)C2)c1ccsc1.O=C(O)C(F)(F)F,Percent Effect,"30 µM, 30.03 µM",-41.51%
CN(C)CCN1CCN(Cc2cccc(C#N)c2)Cc2cccnc21.O=C(O)C(F)(F)F.O=C(O)C(F)(F)F.O=C(O)C(F)(F)F,Percent Effect,"30.3 µM, […]",-65.33%
CN1C(=O)[C@H]2CC[C@@H]1CN(S(=O)(=O)c1ccc(Cl)cc1Cl)C2,Percent Effect,"30 µM, 30.03 µM",13.71%
Cn1cc(C2CCCN2Cc2csc(-c3ccccc3)n2)cn1 (centres undefined),Percent Effect,10 µM,-15.89%
Cn1cc(C2CCCN2Cc2csc(C(C)(C)C)n2)cn1 (centres undefined),Percent Effect,"30 µM, 30.03 µM",87.76%
CC(C)c1nc(CN2CCCC2c2cnn(C)c2)cs1 (centres undefined),Percent Effect,10 µM,-7.544%
COCCn1c(=O)n(C)c(=O)c2ccc(C3CCN(C(C)=O)CC3)nc21,Percent Effect,"30.3 µM, […]",24.28%
Cl.OC[C@H]1CC[C@]2(CC1)CN(Cc1ccsc1)Cc1ccccc1O2,Percent Effect,"30.3 µM, […]",39.16%
CC(C)c1nccc(CN2CCC(O)(CN3CCCCC3)C2)n1 (centres undefined),Percent Effect,"30 µM, 30.03 µM",67.93%
CC(C)c1nccc(CN2CCCC(O)(CN3CCCC3)C2)n1 (centres undefined),Percent Effect,"30 µM, 30.03 µM",17.13%
CC(C)c1nccc(CN2CCCC(O)(CN(C)C)C2)n1 (centres undefined),Percent Effect,"30 µM, 30.03 µM",-2.317%
CCCSc1ncc(CN(C)CCN2CCCCC2)cn1.O=C(O)CC(O)(CC(=O)O)C(=O)O,Percent Effect,"30.3 µM, […]",2.471%
Cc1cccc(Nc2cc(C3CCCN(CC(N)=O)C3)ccn2)n1.O=CO.O=CO (centres undefined),Percent Effect,"30.3 µM, […]",-0.9423%
Cc1ccccc1N1CCCN(CC2(O)CCCNC2)CC1 (centres undefined),Percent Effect,"30 µM, 30.03 µM",24.63%
Cc1ccc(C)c(N2CCN(CC3(O)CCNC3)CC2)c1 (centres undefined),Percent Effect,"30 µM, 30.03 µM",106.8%
CCOc1ccccc1N1CCN(CC2(O)CCCNC2)CC1 (centres undefined),Percent Effect,"30 µM, 30.03 µM",-24.1%
Cn1cccc1C(=O)N1CCC2(CC1)CN(c1ccsc1)C(=O)CO2,Percent Effect,"30.3 µM, […]",-133.6%
COc1ccc(CN2CCO[C@H]3[C@H](OCCN4CCCC4)CC[C@@H]32)cc1.O=C(O)C(F)(F)F.O=C(O)C(F)(F)F,Percent Effect,"30.3 µM, […]",-2.76%
COc1ccc(CN2CCc3c(nc(-c4ccccn4)[nH]c3=O)C2)cc1,Percent Effect,"30.3 µM, […]",100.8%
Cn1cc(CN2CCc3c(nc(-c4ccccn4)[nH]c3=O)C2)cn1,Percent Effect,"30 µM, 30.03 µM",19.69%
O=c1[nH]c(-c2ccccn2)nc2c1CCN(Cc1cccc(O)c1)C2,Percent Effect,"30.3 µM, […]",-1.061%
COc1ccccc1CN1CCc2c(nc(-c3ccccn3)[nH]c2=O)C1,Percent Effect,"30.3 µM, […]",100.6%
Cn1cccc1CN1CCc2c(nc(-c3ccccn3)[nH]c2=O)C1,Percent Effect,"30.3 µM, […]",100.6%
Cc1ncc(CN2CCc3c(nc(-c4ccccn4)[nH]c3=O)C2)n1C,Percent Effect,"30.3 µM, […]",9.769%
CCn1ncc(CN2CCc3c(nc(-c4cccnc4)[nH]c3=O)C2)c1C,Percent Effect,"30 µM, 30.03 µM",24.52%
Cc1nn(C)cc1CN1CCc2c(nc(-c3ccccn3)[nH]c2=O)C1,Percent Effect,"30.3 µM, […]",3.808%
O=c1[nH]c(-c2ccccn2)nc2c1CCN(S(=O)(=O)N1CCCC1)C2,Percent Effect,"30.3 µM, […]",16.13%
CCN(CC)CC1CN(CCc2ccccc2)Cc2nccn2C1.O=C(O)C(F)(F)F.O=C(O)C(F)(F)F (centres undefined),Percent Effect,"30 µM, 30.03 µM",-28.98%
CC(C)c1nn(C)c(N(C)C)c1CNCCC(=O)NC1CCCCC1,Percent Effect,"30.3 µM, […]",-9.322%
Cc1cccc(CN2C(=O)CCC23CCN(Cc2cccn2C)CC3)n1.O=C(O)C(F)(F)F.O=C(O)C(F)(F)F,Percent Effect,"30.3 µM, […]",-13.68%
Cl.O=C(CCC1CCCC1)NCCn1nc(C2CCNC2)c2cccnc21 (centres undefined),Percent Effect,"30 µM, 30.03 µM",11.21%
CN(C)c1ncc(-c2ccc(C(N)=O)cc2)c(C2CCNC2)n1.Cl (centres undefined),Percent Effect,"30.3 µM, […]",3.717%
C[C@@H]1CN(C2CCCCC2)CC[C@@]1(O)C1CCOCC1,Percent Effect,"30 µM, 30.03 µM",-20.03%
O=C(Nc1cccc(F)c1)NC1CCN(Cc2ccncc2)CC1,Percent Effect,"30.3 µM, […]",-25.17%
CC(Nc1nc(-c2ccncc2)nc2c1CCNC2)c1ccccc1 (centres undefined),Percent Effect,"30 µM, 30.03 µM",-57.19%
c1cc(-c2nc3c(c(NCCn4ccnn4)n2)CCNCC3)ccn1,Percent Effect,"30 µM, 30.03 µM",-15.86%
CCOCCNc1nc(-c2ccncc2)nc2c1CCNCC2,Percent Effect,"30.3 µM, […]",-307.1%
Cl.NC1CCc2nc(-c3ccncc3)nc(Nc3cccc(F)c3)c2C1 (centres undefined),Percent Effect,"30.3 µM, […]",99.62%
CS(=O)(=O)NCc1ncn2c1CN(Cc1cccs1)CCC2.O=C(O)C(F)(F)F.O=C(O)C(F)(F)F,Percent Effect,"30 µM, 30.03 µM",32.32%
